12-LOX inh: inhibitors of human 12S-lipoxygenase ALOX12. purified 12hLO, xylenol orange hydroperoxide absorbance. Potency, µM (top dose mostly 108 µM), for inactives: at the top dose activity change, negative = inhibition, hits mostly inhibitors. hit rate 1.1% among 580,000. AID 1671190; also: % is scaled to controls: 0 for no effect and ±100 for the full control effect
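Hydroperoxide product was detected by ferrous iron/xylenol orange as the 573 to 405 nm absorbance ratio. Arachidonic acid at 40 uM (final) was turned over for 30 min at room temperature by 150 nM human 12hLO, pH 7.0 Hepes buffer, after 15 min compound preincubation.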
JMJD2A Tudor: inhibitors of human JMJD2A Tudor domain; AlphaScreen JMJD2A-Tudor / H3K4me3 peptide binding; Potency, µM (doses to about 114 µM), for inactives: at the highest dose activity change, negative = inhibition, actives largely listed as inhibitors; hit rate 4.4% among 390,000; O75164; also: % is scaled to controls: 0 for no effect and ±100 for the full control effect; nearly all actives have a fitted effect of over 50% in size
Target sequence (O75164 whole entry, looked up, the tested form may be a part): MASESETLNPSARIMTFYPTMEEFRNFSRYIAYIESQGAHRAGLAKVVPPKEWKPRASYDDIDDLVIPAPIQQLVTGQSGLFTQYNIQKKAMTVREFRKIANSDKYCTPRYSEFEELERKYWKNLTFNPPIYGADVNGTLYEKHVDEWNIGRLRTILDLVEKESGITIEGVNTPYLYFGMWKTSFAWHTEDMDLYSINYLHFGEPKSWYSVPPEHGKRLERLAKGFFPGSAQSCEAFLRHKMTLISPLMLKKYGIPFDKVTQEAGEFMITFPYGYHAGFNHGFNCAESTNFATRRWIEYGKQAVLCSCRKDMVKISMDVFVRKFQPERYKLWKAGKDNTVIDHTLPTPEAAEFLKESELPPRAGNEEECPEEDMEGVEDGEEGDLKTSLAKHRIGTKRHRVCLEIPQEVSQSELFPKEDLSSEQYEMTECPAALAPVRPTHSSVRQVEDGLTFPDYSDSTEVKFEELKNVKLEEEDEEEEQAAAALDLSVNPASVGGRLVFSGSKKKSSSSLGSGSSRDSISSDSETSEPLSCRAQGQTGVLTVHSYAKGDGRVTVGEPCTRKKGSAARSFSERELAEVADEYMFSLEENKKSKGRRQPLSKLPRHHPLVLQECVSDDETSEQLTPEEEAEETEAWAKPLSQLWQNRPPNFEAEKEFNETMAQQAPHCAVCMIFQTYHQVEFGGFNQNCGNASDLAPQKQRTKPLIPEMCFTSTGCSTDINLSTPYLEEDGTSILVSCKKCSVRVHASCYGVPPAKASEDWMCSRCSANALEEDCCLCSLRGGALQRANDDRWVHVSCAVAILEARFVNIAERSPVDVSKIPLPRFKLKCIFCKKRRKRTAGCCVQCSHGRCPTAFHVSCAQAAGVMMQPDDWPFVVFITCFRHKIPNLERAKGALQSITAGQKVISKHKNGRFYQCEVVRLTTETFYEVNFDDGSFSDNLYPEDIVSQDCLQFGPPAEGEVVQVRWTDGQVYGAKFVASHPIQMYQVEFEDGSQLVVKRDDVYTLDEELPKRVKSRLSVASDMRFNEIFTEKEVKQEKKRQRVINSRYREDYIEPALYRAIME
HP1b binding inh: inhibitors of HP1-beta chromodomain binding to methylated histone tails; P83916; AID 540317; AlphaScreen HP1-beta / biotin-H3K9me3 peptide binding; Potency, µM (highest dose often 114 µM), inactives show at the highest dose activity change, negative = inhibition, most hits filed as inhibitors; hit rate 0.56% among 390,000; also: nearly all actives have a fitted effect of over 70% in size
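AlphaScreen: HP1-beta (50 nM) preformed 30 min with biotin-H3(1-18)K9me3 peptide (50 nM) in PBS pH 7.4, 0.01% Tween-20. Compound added for 30 min at RT, then streptavidin donor/nickel chelate acceptor beads (10 ug/mL) for 30 min.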
PLK1 PBD block: inhibitors of human PLK1 polo-box domain binding. Plk1 PBD binding of FITC phosphopeptide, fluorescence polarization. P53350. Potency, µM, for inactives: max response, negative = inhibition, actives largely listed as inhibitors. AID 720504. hit rate 2.8% among 360,000; also: series mostly up to about 57 µM; % is scaled to controls: 0 for no effect and ±100 for the full control effect; nearly all actives have a fitted effect of over 65% in size
BAZ2B block: BAZ2B (human) inhibition; Q9UIF8; AlphaScreen BAZ2B-H3K14Ac peptide displacement; Potency, µM (doses to about 114 µM), for inactives: at the top dose activity change, negative = inhibition, most hits filed as inhibitors; hit rate 4.4% among 360,000; AID 504333; also: % is scaled to controls: 0 for no effect and ±100 for the full control effect; nearly all actives have a fitted effect of over 60% in size
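AlphaScreen luminescence quantifies BAZ2B engagement of H3K14Ac peptide; the protein and biotinylated peptide are both at 50 nM final, buffer PBS pH 7.4 with 0.01% Tween-20, all steps at room temperature.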
G9a inh: blocks human histone lysine methyltransferase G9a. Q96KQ7. G9a H3K9 monomethylation, AlphaScreen, 2 h. Potency, µM (doses to about 102 µM), without a hit: at the highest dose activity, negative = inhibition, hits mostly inhibitors. hit rate 8.8% among 350,000. AID 504332; also: % is scaled to controls: 0 for no effect and ±100 for the full control effect; nearly all actives have a fitted effect of over 75% in size
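Signal arises when biotinylated H3K9 peptide, once monomethylated, bridges streptavidin donor and antibody-captured acceptor beads. Enzyme at 20 nM was preincubated 15 min with test compounds; peptide 500 nM and SAM 20 uM then reacted for 2 h.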
An asterisk follows results filed as active; [ ] = another dose, or the depositor's remark. A selection: hits, their analogues and other compounds. The true share with any hit is near 9%. Calls follow the shape of the dose curve; as a rule, active = well fitted curve in the direction sought with a large enough effect; inconclusive = small, poorly fitted or top-dose-only effect, or another doubt; inactive = no such curve, though single readings can be large; an effect the other way counts as inactive or inconclusive. Potency is read from the fitted curve at half-maximal effect.

COc1cc(C2C=C(Nc3ccccc3)C(=O)N2c2ccccc2)ccc1O (stereo not given) was read as 12-LOX inh 0.7%, JMJD2A Tudor inconclusive, HP1b binding inh -2.8%, PLK1 PBD block -10.4%, BAZ2B block inconclusive and G9a inh 50.1µM*.
N#Cc1nc(-c2cccs2)oc1N1CCN(c2ccccc2)CC1 was read as 12-LOX inh 20.9%, JMJD2A Tudor inconclusive, HP1b binding inh -20.2%, PLK1 PBD block -5.8%, BAZ2B block inconclusive and G9a inh 8.91µM*.
`O=[N+]([O-])c1cccc(/C=N/Nc2nc(NCc3ccccc3)nc(N3CCOCC3)n2)c1O` gave 12-LOX inh -9.6%, JMJD2A Tudor 20µM*, HP1b binding inh -6.6%, PLK1 PBD block -9.5%, BAZ2B block -23.6% and G9a inh inconclusive.
`Cc1ccc(C)c(NC(=S)NCCc2c[nH]c3ccccc23)c1` gave 12-LOX inh inconclusive, JMJD2A Tudor inconclusive, HP1b binding inh inconclusive, PLK1 PBD block 8.5%, BAZ2B block 44.7µM* and G9a inh inconclusive.
`CC(C)(C)C1CCc2oc3ccc(NS(=O)(=O)c4ccc(C(=O)O)cc4)cc3c2C1` (stereo not given) gave 12-LOX inh inconclusive, JMJD2A Tudor inconclusive, HP1b binding inh -10.1%, BAZ2B block -26.2%[57.1 µM] and G9a inh inconclusive.
`Cc1ccccc1NC(=O)c1c(NC(=O)C(F)(F)F)sc2c1CCCCC2` gave 12-LOX inh inconclusive, JMJD2A Tudor -20.9%, HP1b binding inh 12.5%, BAZ2B block -14.1% and G9a inh 8.91µM*.
`COc1ccc(N/C=C\C(=O)c2ccc3c(c2)OCO3)cc1` gave 12-LOX inh -29.8%[57.4 µM], JMJD2A Tudor 1.9%, HP1b binding inh 43.7%, PLK1 PBD block -5.6%, BAZ2B block -26.6% and G9a inh inconclusive.
Screening Cc1cccc(OCC(=O)N/N=C2/SCC(=O)N2Cc2ccco2)c1 returned 12-LOX inh -16.1%, JMJD2A Tudor -32.3%[11.4 µM], HP1b binding inh -14.5%, PLK1 PBD block 10.6µM*, BAZ2B block -18.4% and G9a inh -6.8%.
For N#Cc1nc(COc2ccc(Cl)cc2)oc1N1CCCCCC1 the results were 12-LOX inh inconclusive, JMJD2A Tudor inconclusive, HP1b binding inh -46.1%, PLK1 PBD block -2.8%, BAZ2B block 11.2µM* and G9a inh inconclusive.
O=C(Nc1nccs1)c1ccc(Br)c(S(=O)(=O)N2CCOCC2)c1 was read as 12-LOX inh -1.4%, JMJD2A Tudor -28.8%, HP1b binding inh 10.8%, PLK1 PBD block -9.5%, BAZ2B block -0.6% and G9a inh 3.3%[59 µM].
`Cc1ccc(Cl)cc1N1CCN(S(=O)(=O)c2cn(C)c(C)n2)CC1` gave 12-LOX inh -7.1%, JMJD2A Tudor 56.2µM*, HP1b binding inh 6.6%[57 µM], BAZ2B block -22.3% and G9a inh 0.7%[59 µM].
For Cn1cncc1C#Cc1ccc2cc(CCO)oc(=O)c2c1 the results were 12-LOX inh 12.5%, JMJD2A Tudor -28.1%, HP1b binding inh 41.4%, PLK1 PBD block -11.0%, BAZ2B block 56.2µM* and G9a inh 1.1%[0.501 µM].
Screening COc1ccccc1OCCOc1ccc(/C=C2\C(=N)N3N=C(S(C)(=O)=O)SC3=NC2=O)cc1 returned 12-LOX inh inconclusive, JMJD2A Tudor 22.4µM*, HP1b binding inh -14.1%, PLK1 PBD block 13.4µM*, BAZ2B block 50.1µM* and G9a inh 2.9%[2.33 µM].
Screening N#Cc1nc(COc2ccccc2)oc1N1CCCCC1 returned 12-LOX inh 392.1%, JMJD2A Tudor inconclusive, HP1b binding inh inconclusive, PLK1 PBD block -8.9%, BAZ2B block inconclusive and G9a inh inconclusive.
Screening CCCCn1c(N)c(Sc2ccccc2[N+](=O)[O-])c(=O)[nH]c1=O returned 12-LOX inh 18.7%, JMJD2A Tudor -3.4%, HP1b binding inh 26.8%, PLK1 PBD block 2.6%, BAZ2B block -7.4% and G9a inh -5.1%[12.7 µM].
Screening Oc1ccc(Br)cc1-c1n[nH]c(=S)n1Cc1ccccc1 returned 12-LOX inh -26.8%, JMJD2A Tudor inconclusive, HP1b binding inh 16.3%, PLK1 PBD block -25.0%, BAZ2B block -23.2% and G9a inh 6.31µM*.
`COc1cccc(CNC(=O)Cn2ccc3cc(S(=O)(=O)N4CCCC4)ccc32)c1OC` gave 12-LOX inh 16.9%, JMJD2A Tudor inconclusive, HP1b binding inh 15.9%, PLK1 PBD block 29.9µM*, BAZ2B block -5.1%[57.1 µM] and G9a inh 15.0%.
Screening CC(C)OCCCNCc1ccc(C(C)C)cc1 returned 12-LOX inh -22.8%.
`CCN1CCN(c2ccc(S(=O)(=O)N3CCCCC3)cc2NC(=O)c2cccc(C)c2[N+](=O)[O-])CC1` gave 12-LOX inh inconclusive, JMJD2A Tudor -33.8%, HP1b binding inh -1.7%, PLK1 PBD block -1.1%, BAZ2B block -35.2% and G9a inh 50.1µM*.
For CCOc1ccc(CNC(=O)Cn2ccc3cc(S(=O)(=O)N4CCCCCC4)ccc32)cc1 the results were 12-LOX inh 8.2%, JMJD2A Tudor 3.6%, HP1b binding inh 14.8%[57 µM], PLK1 PBD block 3.2%, BAZ2B block 2.8% and G9a inh 4.5%.
`CC(=O)c1c(O)c(C)c(O)c2c1OC1=CC(=O)/C(=C(/C)N)C(=O)C12C` (stereo not given) gave 12-LOX inh inconclusive and PLK1 PBD block -10.4%.
`Cc1ccc(C(=O)Nc2sccc2C#N)s1` gave 12-LOX inh 50.1µM*.
Screening Cn1c(C(O)c2ccc3c(c2)OCO3)nc2ccccc21 (stereo not given) returned 12-LOX inh 2.0%, JMJD2A Tudor 8.2%, HP1b binding inh 24.9%, PLK1 PBD block 1.5%, BAZ2B block 12.3% and G9a inh -3.8%[12.7 µM].
For O=C(/C=C/c1ccco1)NC(=S)Nc1ccc(Cl)cn1 the results were 12-LOX inh 35.5µM*, JMJD2A Tudor -29.7%, HP1b binding inh 8.4%, PLK1 PBD block -12.9%, BAZ2B block inconclusive and G9a inh 39.8µM*.
`CCCCS/C(=C(/C#N)C(N)=O)c1cc2c([nH]1)CCCC2` gave 12-LOX inh inconclusive, JMJD2A Tudor 44.7µM*, HP1b binding inh inconclusive, PLK1 PBD block -14.7%, BAZ2B block 39.8µM* and G9a inh 20µM*.
Screening COc1nc(C)ccc1-c1noc(-c2cccs2)n1 returned 12-LOX inh 28.3%, JMJD2A Tudor -2.8%, HP1b binding inh 27.9%, PLK1 PBD block -1.2%, BAZ2B block -11.1% and G9a inh 25.8%.
For CC(C)NC(=O)N1CCN(C(=O)NC(C)C)[C@@H](C(=O)N[C@H](Cc2c[nH]c3ccccc23)C(N)=O)C1 the results were 12-LOX inh 5.2%.
Screening Cc1cc(C)cc(NC(=O)Nc2nnc(N(C)C3CCCCC3)s2)c1 returned 12-LOX inh -30.2%, JMJD2A Tudor -16.2%, HP1b binding inh 24.7%, BAZ2B block -27.1% and G9a inh 0.7%[59 µM].
Screening COc1cc(-c2nc(C)c(C(C)=O)n2O)ccc1OCC(=O)Nc1ccc(F)cc1 returned 12-LOX inh -16.4%, JMJD2A Tudor -21.6%, HP1b binding inh 8.9%, PLK1 PBD block -7.3%, BAZ2B block inconclusive and G9a inh -11.3%[59 µM].
